# Results filed as inconclusive are left out. A call without a number means that no potency is given here. The source made the active and inactive calls. Calls follow the shape of the dose curve; as a rule, active = well fitted inhibition curve with a large enough effect; inconclusive = small, poorly fitted or top-dose-only effect; inactive = flat fitted curve, though single readings scatter.
# Experiment: qHTS to identify inhibitors of the type 1 interferon - major histocompatibility complex class I in skeletal muscle: primary screen against the NCATS Pharmaceutical Collection (AID 1347407)
# Settings: human skeletal muscle cells, IFN-b-induced MHC-I HiBiT luminescence, 24 h; series mostly up to 45.9 µM
# Summary of the method: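 Immortalized human myoblasts (C25cl48) with HiBiT knocked into endogenous HLA-B*08:01 were stimulated with 4.0 ng/ml IFN-beta and treated with compounds ([…] top 46 uM) for 24 hrs at 37 C. HiBiT lytic luminescence read.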
row,SMILES,Potency
1,C[C@@H]1C[C@H]2[C@@H]3C[C@H](F)C4=CC(=O)C(Cl)=C[C@]4(C)[C@@]3(F)[C@@H](O)C[C@]2(C)[C@@]1(O)C(=O)CO,inactive
2,c1ccc(CNCCNCc2ccccc2)cc1,inactive
3,Cc1cccc(C)c1NC(=O)CN1CCN(CCCC(c2ccc(F)cc2)c2ccc(F)cc2)CC1,inactive
4,CCOc1ccc2nc3cc(N)ccc3c(N)c2c1,inactive
5,CCOC(=O)n1ccn(C)c1=S,inactive
6,O=S1(=O)c2cccc3cccc(c23)N1CCCN1CCN(c2ccc(F)cc2)CC1,inactive
7,Cc1cc(O)c(C(C)C)cc1Cl,inactive
8,C[C@H](CCC(=O)O)[C@H]1CC[C@H]2[C@@H]3C(=O)C[C@@H]4CC(=O)CC[C@]4(C)[C@H]3CC(=O)[C@]12C,inactive
9,COc1cc(/C=C/C(=O)O[C@H]2CC[C@]34C[C@]35CC[C@]3(C)[C@@H]([C@H](C)CCC=C(C)C)CC[C@@]3(C)[C@@H]5CC[C@H]4C2(C)C)ccc1O,inactive
10,CN1C(CCl)Nc2cc(Cl)c(S(N)(=O)=O)cc2S1(=O)=O (configuration not stated),inactive
11,CCOc1ccc(NC(=O)CC(C)O)cc1 (configuration not stated),inactive
12,Cc1cc(=O)n(-c2ccccc2)n1C,inactive
13,O=c1ccc2ccccc2o1,inactive
14,CC1(C)OC[C@@H](COC(=O)CCc2ccc(OC[C@@H](O)CNCCNC(=O)N3CCOCC3)cc2)O1,inactive
15,OC[C@@H](O)[C@@H](O[C@@H]1O[C@H](CO)[C@H](O)[C@H](O)[C@H]1O)[C@H](O)[C@@H](O)CO,inactive
16,CCCCS(=O)(=O)N[C@@H](Cc1ccc(OCCCCC2CCNCC2)cc1)C(=O)O,inactive
17,CC(C)(CO)[C@@H](O)C(=O)NCCCO,inactive

# Source: PubChem BioAssay (NCATS)
